Measurements taken from PMC10812921, “Transcriptional Coactivator BOB1 (OBF1, OCA-B) Modulates the Specificity of DNA Recognition by the POU-Domain Factors OCT1 and OCT2 in a Monomeric Configuration”.

These sequences were tested against POU1 (OCT1 POU domain);BOB1 (OBF1, OCA-B) (human;human, UniProt P14859;Q16633 260-458;1-256, |) (assay: EMSA-SELEX-seq; with BOB1 (ternary complex band); 20 mM Tris-HCl pH 7.6, 140 mM NaCl, 10% glycerol, 0.5 mM EDTA, 0.05% Triton X-100, 0.1 mg/mL BSA, 0.1 mg/mL poly(dI-dC), 5 mM DTT, room temperature, 20 min; high values mean tight binding). Settings: protein: recombinant;recombinant; copies: 1;1; dsDNA, one strand shown.
Method in brief: (§1)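 Binding preference is reported as the percentage of sequenced 8-mers that match a motif pattern. Tagged POU-domain proteins were made in E. coli BL21, purified under denaturing conditions and renatured. A 30 ng portion was combined with 300 ng of a PCR-amplified double-stranded random 35-nt library, with or without 28 ng coactivator protein, in 20 μL Tris–HCl pH 7.6 binding buffer for 20 min at RT. Complex bands were excised from native 6% PAGE, eluted and PCR-amplified over four rounds before Illumina sequencing.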

Sequence | binding signal
AGCGTAAA | 0.0347 % of ANNNNAAN 8-mers
AATCCAAA | 0.0726 % of ANNNNAAN 8-mers
ACATAAAT | 0.117 % of ANNNNAAN 8-mers
ATAAAAAA | 0.0823 % of ANNNNAAN 8-mers
ACGGTAAA | 0.0507 % of ANNNNAAN 8-mers
ACGCAAAG | 0.163 % of ANNNNAAN 8-mers
AGCCAAAA | 0.0499 % of ANNNNAAN 8-mers
AGGCCAAA | 0.0242 % of ANNNNAAN 8-mers
ACTGAAAT | 0.0472 % of ANNNNAAN 8-mers
AATAGAAA | 0.0858 % of ANNNNAAN 8-mers
ACTATAAC | 0.023 % of ANNNNAAN 8-mers
AAAAAAAC | 0.0784 % of ANNNNAAN 8-mers
AACAAAAT | 0.14 % of ANNNNAAN 8-mers
ATAAAAAT | 0.114 % of ANNNNAAN 8-mers
ACGCGAAA | 0.0211 % of ANNNNAAN 8-mers
AGCCGAAG | 0.0195 % of ANNNNAAN 8-mers
ATCGCAAA | 0.0816 % of ANNNNAAN 8-mers
AGCCAAAT | 0.167 % of ANNNNAAN 8-mers
AGCAAAAT | 0.107 % of ANNNNAAN 8-mers

Sequence | binding signal
ACGTTAAT | 0.073 % of ANNNNAAN 8-mers
AGCCCAAG | 0.0129 % of ANNNNAAN 8-mers
AGCGTAAG | 0.0215 % of ANNNNAAN 8-mers
AGCTTAAG | 0.0379 % of ANNNNAAN 8-mers
ACGAAAAC | 0.0289 % of ANNNNAAN 8-mers
ACTAAAAC | 0.023 % of ANNNNAAN 8-mers
ATTATAAA | 0.0691 % of ANNNNAAN 8-mers
ACTCGAAG | 0.0168 % of ANNNNAAN 8-mers
AACGGAAT | 0.0601 % of ANNNNAAN 8-mers
ACCTTAAT | 0.0418 % of ANNNNAAN 8-mers
AAGCTAAT | 0.0527 % of ANNNNAAN 8-mers
ACCCGAAG | 0.0129 % of ANNNNAAN 8-mers
AATATAAG | 0.0886 % of ANNNNAAN 8-mers
ACCTGAAC | 0.0113 % of ANNNNAAN 8-mers
AGTTTAAG | 0.0519 % of ANNNNAAN 8-mers
ATTGTAAC | 0.0336 % of ANNNNAAN 8-mers
AATGCAAC | 0.046 % of ANNNNAAN 8-mers
ACTCCAAC | 0.0113 % of ANNNNAAN 8-mers
AGTAAAAT | 0.236 % of ANNNNAAN 8-mers

The sequences below were run against T1, POU2 (OCT2 POU domain);BOB1 (OBF1, OCA-B) (human;human, UniProt P09086;Q16633 175-386;1-256, |) in the same assay as above. Settings: protein: recombinant;recombinant; copies: 1;1; dsDNA, one strand shown.
T1 sequence 1: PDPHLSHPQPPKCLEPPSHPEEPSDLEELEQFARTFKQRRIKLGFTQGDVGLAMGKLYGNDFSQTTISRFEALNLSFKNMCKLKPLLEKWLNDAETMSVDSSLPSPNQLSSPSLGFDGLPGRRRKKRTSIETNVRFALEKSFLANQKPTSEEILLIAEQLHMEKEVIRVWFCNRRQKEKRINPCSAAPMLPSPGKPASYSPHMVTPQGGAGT
T1 sequence 2: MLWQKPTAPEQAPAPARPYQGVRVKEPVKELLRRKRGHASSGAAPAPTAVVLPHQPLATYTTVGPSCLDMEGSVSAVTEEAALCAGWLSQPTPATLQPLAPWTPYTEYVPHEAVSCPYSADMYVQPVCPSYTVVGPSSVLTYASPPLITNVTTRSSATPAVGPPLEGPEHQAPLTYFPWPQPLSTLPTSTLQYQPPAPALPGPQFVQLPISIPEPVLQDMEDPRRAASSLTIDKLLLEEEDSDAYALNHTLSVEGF
Method in brief: as §1

Sequence | binding signal
ATCGCAAG | 0.0206 % of ANNNNAAN 8-mers
AGCGTAAA | 0.0396 % of ANNNNAAN 8-mers
AATCCAAA | 0.0371 % of ANNNNAAN 8-mers
ACATAAAT | 0.177 % of ANNNNAAN 8-mers
ATAAAAAA | 0.0801 % of ANNNNAAN 8-mers
ACGGTAAA | 0.0504 % of ANNNNAAN 8-mers
ACGCAAAG | 0.0809 % of ANNNNAAN 8-mers
AGCCAAAA | 0.0305 % of ANNNNAAN 8-mers
AGGCCAAA | 0.0281 % of ANNNNAAN 8-mers
ACTGAAAT | 0.0495 % of ANNNNAAN 8-mers
AATAGAAA | 0.071 % of ANNNNAAN 8-mers
ACTATAAC | 0.0239 % of ANNNNAAN 8-mers
AAAAAAAC | 0.0512 % of ANNNNAAN 8-mers
AACAAAAT | 0.0982 % of ANNNNAAN 8-mers
ATAAAAAT | 0.09 % of ANNNNAAN 8-mers
ACGCGAAA | 0.0314 % of ANNNNAAN 8-mers
AGCCGAAG | 0.0182 % of ANNNNAAN 8-mers
ATCGCAAA | 0.0413 % of ANNNNAAN 8-mers
AGCCAAAT | 0.0892 % of ANNNNAAN 8-mers
AGCAAAAT | 0.0759 % of ANNNNAAN 8-mers

Sequence | binding signal
ACGTTAAT | 0.102 % of ANNNNAAN 8-mers
AGCCCAAG | 0.0124 % of ANNNNAAN 8-mers
AGCGTAAG | 0.0338 % of ANNNNAAN 8-mers
AGCTTAAG | 0.0355 % of ANNNNAAN 8-mers
ACGAAAAC | 0.0264 % of ANNNNAAN 8-mers
ACTAAAAC | 0.0297 % of ANNNNAAN 8-mers
ATTATAAA | 0.0801 % of ANNNNAAN 8-mers
ACTCGAAG | 0.0182 % of ANNNNAAN 8-mers
AACGGAAT | 0.0627 % of ANNNNAAN 8-mers
ACCTTAAT | 0.0545 % of ANNNNAAN 8-mers
AAGCTAAT | 0.0644 % of ANNNNAAN 8-mers
ACCCGAAG | 0.0132 % of ANNNNAAN 8-mers
AATATAAG | 0.0966 % of ANNNNAAN 8-mers
ACCTGAAC | 0.0215 % of ANNNNAAN 8-mers
AGTTTAAG | 0.0504 % of ANNNNAAN 8-mers
ATTGTAAC | 0.0371 % of ANNNNAAN 8-mers
AATGCAAC | 0.0413 % of ANNNNAAN 8-mers
ACTCCAAC | 0.0198 % of ANNNNAAN 8-mers
AGTAAAAT | 0.148 % of ANNNNAAN 8-mers
